# In PubChem BioAssay AID624169 (The Scripps Research Institute Molecular Screening Center, 2012):
# Screen size: about 360,000 compounds; about 2,400 (0.67%) were called active.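 The calls were made as follows: active = activation above a run cutoff, the mean activation of all tested compounds plus 3 SD (cut at about 14% in these data); inactive = the rest.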 The list comes from a sample in which actives are over-represented; it also holds similar structures and randomly drawn compounds.
# Target: 5-hydroxytryptamine receptor 2A (Mus musculus) (UniProt P35363)
# Sequence (P35363 whole entry, looked up): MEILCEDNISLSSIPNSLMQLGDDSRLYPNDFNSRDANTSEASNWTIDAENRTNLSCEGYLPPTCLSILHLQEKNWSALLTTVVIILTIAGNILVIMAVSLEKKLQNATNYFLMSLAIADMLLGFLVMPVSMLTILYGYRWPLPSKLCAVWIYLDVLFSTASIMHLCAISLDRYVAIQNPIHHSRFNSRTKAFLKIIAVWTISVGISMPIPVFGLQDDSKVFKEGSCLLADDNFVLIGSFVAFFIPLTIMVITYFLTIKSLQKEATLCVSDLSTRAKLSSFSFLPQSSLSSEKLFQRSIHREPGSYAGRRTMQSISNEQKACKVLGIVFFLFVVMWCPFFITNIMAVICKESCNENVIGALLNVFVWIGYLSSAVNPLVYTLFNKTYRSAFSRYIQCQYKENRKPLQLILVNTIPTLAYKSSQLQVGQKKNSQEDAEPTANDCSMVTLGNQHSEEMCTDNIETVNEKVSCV
# Test: activation of mouse 5-HT2A receptor – cell-based, luminescence, primary screen (AID 624169);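 also: 0% = plate median of compound wells and 100% = 30 µM serotonin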
# Conditions: CHO-K1 mHTR2A beta-arrestin complementation, at 7.6 µM, hits give high values, percent of 30 µM serotonin response
row,SMILES,activation
1,CC(C)c1nc(CNC(=O)CC2C(=O)NCCN2Cc2ccoc2)cs1 (stereo not drawn),2.97% (inactive)
2,CCOC(=O)c1cccc(NC(=O)CN(c2ccc(C)cc2)S(=O)(=O)c2c(C)noc2C)c1,4.56% (inactive)
3,COC(=O)C[C@H]1C[C@@H]2c3cc(NC(=O)Nc4ccccc4)ccc3O[C@@H]2[C@@H](CO)O1,2.06% (inactive)
4,OCC1(Cc2ccccc2)CCN(Cc2cc3ccccc3o2)CC1,19.6% (active)
5,CCOCCCN1C(=O)C2C(C(=O)Nc3ccc(OCC)cc3)C3C=CC2(O3)C1C(=O)NC1CCCCC1 (stereo not drawn),6.26% (inactive)
6,CNc1ccc(SC#N)cc1,8.45% (inactive)
7,COc1ccc(NS(=O)(=O)c2cc(C(=O)Nc3ccccc3C(=O)O)ccc2C)cc1,17.9% (active)
8,CNCC(O)c1ccc(O)c(O)c1 (stereo not drawn),26.5% (active)
9,COc1ccc(CN2CCN(C(=O)CCC(=O)Nc3nnc(C(C)C)s3)CC2)cc1F,10.4% (inactive)
10,Cn1ncc2c(N3CCCCC3)nc(NCCCO)nc21,1.52% (inactive)
11,CC1CCN(C(=O)COC(=O)c2cc(S(=O)(=O)N3CCOCC3)ccc2Cl)CC1,-1.57% (inactive)
12,CN(c1ccccc1)S(=O)(=O)c1ccc(C(=O)N2CCN(c3ccccc3Cl)CC2)cc1,-7.83% (inactive)
13,O=C(CSc1nn(-c2ccc(F)cc2)c(=S)s1)NC1CCS(=O)(=O)C1 (stereo not drawn),-0.71% (inactive)
14,Cc1ccc(CN2CCN(/N=C/c3ccco3)CC2)c(C)c1,-2.05% (inactive)
15,CN1C(=O)c2ccc(NC(=O)c3c(F)c(F)c(F)c(F)c3F)cc2C1=O,5.38% (inactive)
16,O=C(COC(=O)CNC(=O)C1CCCCC1)NCc1ccccc1,4.87% (inactive)
17,CCOC(=O)[C@]12CCCC=C1N(CCC1=CCCCC1)C(=O)[C@H](CC(=O)NCCCCc1ccccc1)C2,3.93% (inactive)
18,NC(=O)c1ccc(CN2CCC(Cc3ccccc3)CC2)cc1,-5.52% (inactive)
19,Cc1ccc(OCc2nnc(NC(=O)OCC(C)C)s2)cc1,-4.72% (inactive)
20,Oc1ccc(CN2CCN(c3ncccn3)CC2)cc1,30.1% (active)
21,CN(N)c1nc(N2CCCC2)nc(N2CCCC2)n1,3.15% (inactive)
22,Cc1ccccc1NC(=O)CCOc1ccccc1,4.29% (inactive)

row,SMILES,activation
1,O=C(OCC(=O)N1CCN(C(=O)c2ccco2)CC1)c1c(Cl)cccc1Cl,-3.04% (inactive)
2,CCn1c(SCC(=O)N/N=C/c2ccccc2OCC(=O)O)nnc1-c1ccc(C(C)(C)C)cc1,6.89% (inactive)
3,c1ccc(-c2nnc3n2NC(c2ccc4c(c2)OCO4)S3)cc1 (stereo not drawn),-0.81% (inactive)
4,Cc1cccc(CN2CCN(C3CN(Cc4ccccc4)S(=O)(=O)C3)CC2)c1 (stereo not drawn),20.9% (active)
5,COc1ccc(C)cc1NC(=O)CSc1nc(SC)ns1,-0.61% (inactive)
6,CCCCn1c(N)c(N(CCOC)C(=O)c2sc3ccccc3c2Cl)c(=O)[nH]c1=O,-2.4% (inactive)
7,Cn1c2c(c(=O)n(C)c1=O)C(c1cccc([N+](=O)[O-])c1)Nc1ccccc1O2 (stereo not drawn),-3.64% (inactive)
8,COC(=O)[C@]12CCCCC=C1N(Cc1ccc3c(c1)OCO3)C(=O)[C@H](CC(=O)N1CCOCC1)C2,2.87% (inactive)
9,COC(=O)c1ccc2nc(-c3cccc(Br)c3)c(Cc3ccc(OC)cc3C)n2c1,-0.25% (inactive)
10,O=C1CC(c2cccc(Cl)c2)CC(O)=C1C=Nc1ccccc1 (stereo not drawn),20.8% (active)
11,COc1cccc(OC)c1C(=O)N1CCN(Cc2ccccc2F)CC1,2% (inactive)
12,Cc1cccc(C(=O)N[C@H](C(=O)NCc2cccs2)C(C)C)c1,5.5% (inactive)
13,Cc1ccc(NC(=O)CN(C)Cc2ccc(F)cc2)c([N+](=O)[O-])c1,1.68% (inactive)
14,O=c1[nH]nc(Cc2ccccn2)c2ccccc12,2.3% (inactive)
15,O=C1CCCc2c1[nH]c1ccc(Br)cc21,1.31% (inactive)
16,COc1ccc(C2/C(=C(/O)c3ccccc3)C(=O)C(=O)N2c2ncccn2)cc1OC (stereo not drawn),-1.25% (inactive)
17,CC1CCCC(NC(=O)c2cc(-c3ccncc3)nc3ccccc23)C1C (stereo not drawn),-0.93% (inactive)
18,Cc1c(C(=O)NCC2CC2)sc(=O)n1Cc1cccc(F)c1,15% (active)
19,COc1cc(NC(=O)COC(=O)c2cc(S(=O)(=O)N3CCOCC3)ccc2F)cc(OC)c1,2.06% (inactive)
20,C=CCn1c(CCNC(=O)c2cccs2)n[nH]c1=S,4% (inactive)
21,Cn1nnnc1-c1cc(Cl)cc(Cl)c1,2.61% (inactive)
22,O=C(O)C1CC=CCC1C(=O)NCCc1ccccc1 (stereo not drawn),7.31% (inactive)

row,SMILES,activation
1,O=C(c1ccc(Br)o1)N1CCN(CCOc2ccccc2)CC1,-0.54% (inactive)
2,COc1ccc2c(c1)C(C)=CC(C)(C)N2C(=O)CNCc1ccc2c(c1)OCO2,-18.1% (inactive)
3,CS(=O)(=O)c1ccc2nc(NC(=O)C3CCCCC3)sc2c1,14.9% (active)
4,COc1nc(NC2CCCCC2)nc(N2CCCCCC2)n1,-0.64% (inactive)
5,CC(C)(C)NC(=O)Cn1cnc2cc([N+](=O)[O-])ccc2c1=O,-0.6% (inactive)
6,Cc1ccc(S(=O)(=O)/N=C(\N)c2ccc(F)cc2)cc1,0.59% (inactive)
7,COc1ccc(C(=O)COC(=O)c2ccc3ccccc3n2)cc1,-0.68% (inactive)
8,Cc1ccc(NC(=O)CSc2nnc(COc3ccccc3C)o2)cc1,40.1% (active)
9,CCn1nnc(NC(=O)c2c(OC)cccc2OC)n1,-1.47% (inactive)
10,Cc1ccc(C(=O)N2CCN(C3CCCCC3)CC2)s1,7.15% (inactive)
11,CCCCN1C[C@H](c2ccc(Br)cc2)[C@@H](CC(=O)Nc2ccc(Br)cc2)C1=O,5.11% (inactive)
12,Cc1noc(C)c1S(=O)(=O)N(CC(=O)NCc1ccc(Cl)cc1)c1ccc2c(c1)OCO2,10.9% (inactive)
13,O=C(CCCCCn1c(=S)[nH]c2ccsc2c1=O)NC1CCCCC1,2.92% (inactive)
14,O=C(NCc1ccccc1)[C@@H]1CSC2c3ccccc3C(=O)N21 (stereo partly drawn),1.3% (inactive)
15,O=C(NCCS(=O)(=O)N1CCN(c2ccc(F)cc2)CC1)c1ccc2c(c1)OCO2,5.83% (inactive)
16,Brc1cc(Br)c(Oc2cc(Br)c(Br)cc2Br)cc1Br,4.05% (inactive)
17,N/C(=N\S(=O)(=O)c1cc(C(F)(F)F)cc(C(F)(F)F)c1)c1cccs1,31.8% (active)
18,Cc1ccc(CN2CCN(/N=C/c3cccnc3)CC2)c(C)c1,-3.83% (inactive)
19,O=C(NCc1ccco1)/C(=C/c1ccco1)NC(=O)c1ccccc1,2.71% (inactive)
20,C=CCNC(=O)CC12CC3CC(C1)CC(CC(=O)NCC=C)(C3)C2,-3.65% (inactive)
21,CCOC(=O)/C=C/c1ccc(C(F)(F)F)cc1S(=O)(=O)NC(C)(C)C,-0.74% (inactive)
22,CCOC(=O)c1cc(-c2sc(NC(=O)c3ccccc3)nc2C)n(CCO)n1,-1.86% (inactive)

row,SMILES,activation
1,CCCCOCCCNC(=O)C[C@@H]1C[C@@]2(C(=O)OC)CCCCC=C2N(CCC2=CCCCC2)C1=O,-1.53% (inactive)
2,COC(=O)[C@]12CCCCC=C1N(CCC1=CCCCC1)C(=O)[C@H](CC(=O)NCC1CCCCC1)C2,19.2% (active)
3,Cn1c2c(c(=O)n(C)c1=O)C(c1ccc(O)cc1)Nc1ccccc1O2 (stereo not drawn),27% (active)
4,O=C(OCc1cn([C@H]2C[C@H](c3ccccc3)N(C(=O)c3cccs3)C[C@@H]2O)nn1)c1ccccc1,0.06% (inactive)
5,COC(=O)c1ccc(CSc2nncn2N)cc1,-0.96% (inactive)
6,CCn1cc(-c2cc(C(=O)O)on2)c(C)n1,0.66% (inactive)
7,CC(=O)N1c2ccc(S(=O)(=O)N3CCC(C(=O)NC4CCCC(C)C4C)CC3)cc2CC1C (stereo not drawn),-2.05% (inactive)
8,Cc1cc(C)n(-c2ccc(NC(=O)C3CCCCN3C(=O)c3cccs3)cc2)n1 (stereo not drawn),-0.84% (inactive)
9,Cc1ccc(S(=O)(=O)NCc2ccc(C(=O)NC3CCC(C)CC3)cc2)cc1 (stereo not drawn),-3.68% (inactive)
10,CC(=O)NCC(=O)N(C)C(C(=O)Nc1ccc2c(c1)OCCO2)c1ccccc1 (stereo not drawn),1.2% (inactive)
11,Cc1oc2nc(SCC(=O)NCc3cccnc3)nc(N)c2c1C,0.74% (inactive)
12,COCCCn1cc(CN2CC(N(C)C)CS2(=O)=O)nn1 (stereo not drawn),5.48% (inactive)
13,COC(=O)[C@]12CCCCC=C1N(Cc1ccc3c(c1)OCO3)C(=O)[C@H](CC(=O)NCc1cccs1)C2,7.05% (inactive)
14,Cc1ccc(S(=O)(=O)N[C@H]2CCC[C@@H]2O)cc1,0.49% (inactive)
15,C[C@H](O)[C@@H]1C(=O)N2CCc3ccc(N4CCOCC4)cc3[C@@H]2C[C@@H]1N(C)C(=O)C(C)(C)C,9.06% (inactive)
16,N#CCSc1nn(-c2ccc(F)cc2)c(=S)s1,15.4% (active)
17,Cc1cc([N+](=O)[O-])c(NC2CCCCC2)c([N+](=O)[O-])c1,0.25% (inactive)
18,Cc1cc([N+](=O)[O-])ccc1NC1CCCC1,15.6% (active)
19,CC(=O)c1sc(NC(=O)CCN2C(=O)C3CC=CCC3C2=O)nc1-c1ccccc1 (stereo not drawn),-2.19% (inactive)
20,COc1ccc(NC(=O)CSc2nc(SC)ns2)c(OC)c1,0.26% (inactive)
21,CCOC(=O)c1ccc(NC(=O)Cn2cnc3cc(C)c(C)cc32)cc1,17.4% (active)
22,Cc1cccc(CN2CCN(C3CN(Cc4cn(Cc5cc(C)cc(C)c5)nn4)S(=O)(=O)C3)CC2)c1 (stereo not drawn),19.3% (active)
